# Measured values reported in the supplement of paper PMC11732987, “Enantioselective OTUD7B fragment discovery through chemoproteomics screening and high-throughput optimisation” (Communications Chemistry, 2025).
# A number with no mark means an inactive call.
# What was measured:
# Test in all cases: log2 ratio of Biotin-Ahx-Ub-VS probe labelling (fragment/DMSO); higher = less target engagement (more negative = stronger competition), active = hit call of the paper (q ≤ 0.05, log2 ratio ≤ -1)
# Conditions in all cases: compound concentration: 200 uM; treatment time: 3 h
# OTUD6B = target: T1, OTUD6B (UniProt Q8N6M0)
# T1 sequence (whole entry): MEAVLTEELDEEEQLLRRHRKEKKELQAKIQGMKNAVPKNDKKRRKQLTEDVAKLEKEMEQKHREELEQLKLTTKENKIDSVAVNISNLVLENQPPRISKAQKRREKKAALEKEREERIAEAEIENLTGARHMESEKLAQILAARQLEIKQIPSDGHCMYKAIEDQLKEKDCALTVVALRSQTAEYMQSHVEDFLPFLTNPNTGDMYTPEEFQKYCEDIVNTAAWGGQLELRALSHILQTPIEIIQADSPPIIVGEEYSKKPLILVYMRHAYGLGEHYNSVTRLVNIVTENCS
# How it was run: (§1)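 Global-median-normalised Spectronaut label-free quantities were compared by unpaired t-test, and values are average log2 ratios of fragment over vehicle. Only proteins with ≥2 unique peptides were used. HEK293T lysate (495 µg per sample) was treated in triplicate with fragment at 200 µM or vehicle for 3 h and then with Biotin-Ahx-Ub-VS at 0.5 µM final for 1 h. Labelled DUBs were then NeutrAvidin-enriched, digested with LysC and trypsin, and run by diaPASEF LC-MS/MS.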
# OTUD7B = target: T2, OTUD7B (UniProt Q6GQQ9)
# T2 sequence (whole entry): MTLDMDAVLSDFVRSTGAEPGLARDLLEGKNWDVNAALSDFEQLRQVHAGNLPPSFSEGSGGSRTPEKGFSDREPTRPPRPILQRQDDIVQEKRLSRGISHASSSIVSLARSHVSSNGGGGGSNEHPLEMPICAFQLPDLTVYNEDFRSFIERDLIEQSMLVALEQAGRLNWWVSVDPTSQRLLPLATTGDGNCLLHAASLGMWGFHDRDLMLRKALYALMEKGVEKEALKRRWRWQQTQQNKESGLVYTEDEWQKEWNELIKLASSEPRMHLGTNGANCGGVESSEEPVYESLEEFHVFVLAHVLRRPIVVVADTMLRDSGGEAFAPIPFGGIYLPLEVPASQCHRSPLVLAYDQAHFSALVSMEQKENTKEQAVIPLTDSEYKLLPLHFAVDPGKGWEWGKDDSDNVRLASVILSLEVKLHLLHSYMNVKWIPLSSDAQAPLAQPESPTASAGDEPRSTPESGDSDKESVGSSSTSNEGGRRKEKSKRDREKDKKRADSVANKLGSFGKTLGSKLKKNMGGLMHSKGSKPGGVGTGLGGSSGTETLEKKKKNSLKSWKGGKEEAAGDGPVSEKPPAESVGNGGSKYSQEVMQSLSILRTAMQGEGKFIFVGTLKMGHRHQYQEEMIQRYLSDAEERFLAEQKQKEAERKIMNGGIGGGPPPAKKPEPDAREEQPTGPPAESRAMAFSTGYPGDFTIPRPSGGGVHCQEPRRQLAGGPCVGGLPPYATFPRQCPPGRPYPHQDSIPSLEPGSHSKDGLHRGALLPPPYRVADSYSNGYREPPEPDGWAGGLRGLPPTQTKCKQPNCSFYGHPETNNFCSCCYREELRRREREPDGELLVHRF
# How it was run: as §1
# PRPF8 = PRPF8 (UniProt Q6P2Q9)
# How it was run: as §1
# PSMD7 = target: T3, PSMD7 (UniProt P51665)
# T3 sequence (whole entry): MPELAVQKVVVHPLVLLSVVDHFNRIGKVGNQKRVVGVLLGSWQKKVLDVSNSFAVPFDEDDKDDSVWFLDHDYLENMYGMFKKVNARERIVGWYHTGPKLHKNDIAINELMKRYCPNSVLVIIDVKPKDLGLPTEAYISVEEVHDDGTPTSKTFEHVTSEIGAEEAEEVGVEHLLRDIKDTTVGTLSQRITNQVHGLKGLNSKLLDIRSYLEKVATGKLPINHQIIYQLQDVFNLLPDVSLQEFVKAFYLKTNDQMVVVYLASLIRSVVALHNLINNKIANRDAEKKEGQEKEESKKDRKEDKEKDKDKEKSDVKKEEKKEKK
# How it was run: as §1
# UCHL1 = UCHL1 (UniProt P09936)
# UCHL1, sequence (P09936 whole entry, looked up): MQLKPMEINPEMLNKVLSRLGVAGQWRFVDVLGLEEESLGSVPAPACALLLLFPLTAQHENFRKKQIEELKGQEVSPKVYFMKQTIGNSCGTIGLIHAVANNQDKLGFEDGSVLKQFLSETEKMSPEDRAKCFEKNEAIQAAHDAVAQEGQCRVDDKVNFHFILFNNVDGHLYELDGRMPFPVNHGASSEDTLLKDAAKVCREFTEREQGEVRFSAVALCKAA
# How it was run: as §1
# UCHL3 = target: T4, UCHL3 (UniProt P15374)
# T4 sequence (whole entry): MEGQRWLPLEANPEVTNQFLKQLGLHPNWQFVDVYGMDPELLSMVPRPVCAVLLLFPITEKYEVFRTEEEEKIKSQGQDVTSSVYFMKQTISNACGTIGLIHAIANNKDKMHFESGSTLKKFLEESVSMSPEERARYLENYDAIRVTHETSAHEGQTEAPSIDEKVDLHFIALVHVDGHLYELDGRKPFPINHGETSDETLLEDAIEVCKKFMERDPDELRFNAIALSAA
# How it was run: as §1
# UCHL5 = target: T5, UCHL5 (UniProt Q9Y5K5)
# T5 sequence (whole entry): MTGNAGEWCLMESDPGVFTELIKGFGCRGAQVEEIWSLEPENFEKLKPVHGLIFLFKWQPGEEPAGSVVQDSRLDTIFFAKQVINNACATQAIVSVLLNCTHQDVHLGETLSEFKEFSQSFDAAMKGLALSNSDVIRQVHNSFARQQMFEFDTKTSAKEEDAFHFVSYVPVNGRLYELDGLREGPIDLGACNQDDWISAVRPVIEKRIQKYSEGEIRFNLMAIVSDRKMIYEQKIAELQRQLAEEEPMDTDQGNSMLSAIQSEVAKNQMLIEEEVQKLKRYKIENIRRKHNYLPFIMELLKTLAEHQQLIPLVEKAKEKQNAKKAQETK
# How it was run: as §1
# USP10 = USP10 (UniProt Q14694)
# USP10, sequence (Q14694 whole entry): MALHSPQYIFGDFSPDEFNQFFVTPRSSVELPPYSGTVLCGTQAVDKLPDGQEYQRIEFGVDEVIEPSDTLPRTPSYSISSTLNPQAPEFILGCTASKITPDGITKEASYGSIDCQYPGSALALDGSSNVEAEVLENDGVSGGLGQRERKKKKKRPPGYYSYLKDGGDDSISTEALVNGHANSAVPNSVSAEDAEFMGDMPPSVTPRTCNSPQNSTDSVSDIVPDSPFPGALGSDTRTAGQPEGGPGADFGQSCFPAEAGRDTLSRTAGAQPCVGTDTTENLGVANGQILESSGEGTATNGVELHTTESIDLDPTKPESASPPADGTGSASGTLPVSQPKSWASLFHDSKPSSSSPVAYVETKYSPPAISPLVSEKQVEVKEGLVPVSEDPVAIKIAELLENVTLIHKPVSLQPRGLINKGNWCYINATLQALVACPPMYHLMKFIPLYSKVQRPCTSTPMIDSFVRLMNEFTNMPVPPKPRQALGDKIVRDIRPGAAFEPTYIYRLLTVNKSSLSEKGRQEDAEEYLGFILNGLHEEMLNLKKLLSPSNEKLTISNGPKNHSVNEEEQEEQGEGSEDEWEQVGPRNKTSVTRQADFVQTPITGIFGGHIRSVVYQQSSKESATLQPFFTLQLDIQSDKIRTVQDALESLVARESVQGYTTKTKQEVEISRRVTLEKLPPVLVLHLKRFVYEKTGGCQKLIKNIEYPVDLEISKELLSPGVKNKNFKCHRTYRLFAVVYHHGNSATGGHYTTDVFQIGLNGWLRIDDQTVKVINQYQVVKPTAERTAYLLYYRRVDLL
# How it was run: as §1
# USP15 = target: T6, USP15 (UniProt Q9Y4E8)
# T6 sequence (whole entry): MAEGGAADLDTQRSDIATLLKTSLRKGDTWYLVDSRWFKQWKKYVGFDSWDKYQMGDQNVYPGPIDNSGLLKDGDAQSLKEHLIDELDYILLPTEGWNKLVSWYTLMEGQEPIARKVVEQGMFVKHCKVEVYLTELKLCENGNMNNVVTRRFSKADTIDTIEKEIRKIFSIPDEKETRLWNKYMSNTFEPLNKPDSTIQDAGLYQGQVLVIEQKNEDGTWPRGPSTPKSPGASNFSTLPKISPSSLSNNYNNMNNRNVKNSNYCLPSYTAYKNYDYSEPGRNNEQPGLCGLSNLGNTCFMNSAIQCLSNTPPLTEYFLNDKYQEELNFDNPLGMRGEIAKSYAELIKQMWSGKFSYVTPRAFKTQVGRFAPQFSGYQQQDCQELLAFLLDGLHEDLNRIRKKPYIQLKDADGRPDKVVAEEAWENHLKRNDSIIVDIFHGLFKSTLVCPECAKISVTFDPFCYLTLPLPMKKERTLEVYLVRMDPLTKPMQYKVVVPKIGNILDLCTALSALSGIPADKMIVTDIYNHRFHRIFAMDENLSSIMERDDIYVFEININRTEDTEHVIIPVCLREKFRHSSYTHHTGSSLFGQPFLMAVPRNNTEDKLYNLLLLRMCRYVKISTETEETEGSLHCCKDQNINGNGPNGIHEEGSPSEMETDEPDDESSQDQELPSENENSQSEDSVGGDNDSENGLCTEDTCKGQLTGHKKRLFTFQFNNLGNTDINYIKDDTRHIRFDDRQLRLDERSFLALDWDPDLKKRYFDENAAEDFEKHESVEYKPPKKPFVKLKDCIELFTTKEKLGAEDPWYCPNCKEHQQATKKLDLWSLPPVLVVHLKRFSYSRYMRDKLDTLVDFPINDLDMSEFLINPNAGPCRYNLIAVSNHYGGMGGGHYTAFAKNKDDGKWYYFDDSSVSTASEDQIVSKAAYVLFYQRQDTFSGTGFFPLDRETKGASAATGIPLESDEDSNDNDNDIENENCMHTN
# How it was run: as §1
# USP16 = USP16 (UniProt Q9Y5T5)
# USP16, sequence (Q9Y5T5 whole entry, looked up): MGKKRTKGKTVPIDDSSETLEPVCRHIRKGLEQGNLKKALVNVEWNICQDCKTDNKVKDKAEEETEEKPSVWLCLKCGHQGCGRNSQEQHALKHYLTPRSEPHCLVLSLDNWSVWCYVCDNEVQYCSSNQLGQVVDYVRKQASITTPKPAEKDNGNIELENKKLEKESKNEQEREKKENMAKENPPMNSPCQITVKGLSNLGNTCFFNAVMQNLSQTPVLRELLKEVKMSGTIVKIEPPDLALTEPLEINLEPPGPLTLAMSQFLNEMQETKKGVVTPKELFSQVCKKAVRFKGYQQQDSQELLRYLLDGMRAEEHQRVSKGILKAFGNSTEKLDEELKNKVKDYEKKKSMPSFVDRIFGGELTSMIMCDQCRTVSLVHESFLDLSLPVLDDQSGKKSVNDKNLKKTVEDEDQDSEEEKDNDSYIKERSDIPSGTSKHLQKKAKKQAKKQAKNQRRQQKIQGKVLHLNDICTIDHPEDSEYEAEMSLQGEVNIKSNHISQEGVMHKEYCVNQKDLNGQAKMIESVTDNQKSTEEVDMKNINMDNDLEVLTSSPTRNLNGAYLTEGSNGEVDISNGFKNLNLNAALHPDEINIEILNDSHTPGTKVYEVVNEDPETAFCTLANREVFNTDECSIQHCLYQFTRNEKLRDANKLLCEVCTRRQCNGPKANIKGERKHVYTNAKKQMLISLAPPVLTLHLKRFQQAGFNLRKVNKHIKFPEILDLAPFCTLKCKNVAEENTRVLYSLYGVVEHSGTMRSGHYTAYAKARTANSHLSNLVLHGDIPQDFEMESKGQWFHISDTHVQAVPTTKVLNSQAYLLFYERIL
# How it was run: as §1
compound,measurement,setting,value
Cc1cccc(N2CCC(NC(=O)CCl)C2=O)c1 (stereo not given),log2 ratio of Biotin-Ahx-Ub-VS probe labelling,OTUD6B,-0.339
same,log2 ratio of Biotin-Ahx-Ub-VS probe labelling,OTUD7B,-1.61 (active)
same,log2 ratio of Biotin-Ahx-Ub-VS probe labelling,PRPF8,-0.232
same,log2 ratio of Biotin-Ahx-Ub-VS probe labelling,PSMD7,-0.248
same,log2 ratio of Biotin-Ahx-Ub-VS probe labelling,UCHL1,-1.87 (active)
same,log2 ratio of Biotin-Ahx-Ub-VS probe labelling,UCHL3,0.0361
same,log2 ratio of Biotin-Ahx-Ub-VS probe labelling,UCHL5,-0.503
same,log2 ratio of Biotin-Ahx-Ub-VS probe labelling,USP10,-0.133
same,log2 ratio of Biotin-Ahx-Ub-VS probe labelling,USP15,-0.299
same,log2 ratio of Biotin-Ahx-Ub-VS probe labelling,USP16,-0.021
